Screening results as filed in PubChem BioAssay.
Mtb hypoxia rep = Mtb hypoxia fluorescent reporter inhibition. M. tuberculosis hypoxia-regulated fluorescent reporter, fluorescence. fluorescence inhibition, % (concentration not given with the values). 300,000 compounds, 0.1% hits. AID 1159583; in the data active = fluorescence inhibition mostly above about 23%, no sharp cut-off; inactive = mostly below about 17%
ugtP null kill = kills S. aureus RN4220 lacking UgtP | AID 1259309 | 330,000 compounds, 0.54% hits | growth inhibition, % (concentration not given with the values) | S. aureus RN4220 ugtP deletion, OD600 growth, 16 h; in the data active = growth inhibition above about 68%
RecA intein inh = blocks M. tuberculosis RecA intein splicing | P9WHJ3 | cell-free RecA intein splicing, fluorescence | inhibition, % (test concentration not listed) | 290,000 compounds, 0.75% hits | AID 2221; in the data active = inhibition above about 30%
Target sequence (P9WHJ3 whole entry, looked up): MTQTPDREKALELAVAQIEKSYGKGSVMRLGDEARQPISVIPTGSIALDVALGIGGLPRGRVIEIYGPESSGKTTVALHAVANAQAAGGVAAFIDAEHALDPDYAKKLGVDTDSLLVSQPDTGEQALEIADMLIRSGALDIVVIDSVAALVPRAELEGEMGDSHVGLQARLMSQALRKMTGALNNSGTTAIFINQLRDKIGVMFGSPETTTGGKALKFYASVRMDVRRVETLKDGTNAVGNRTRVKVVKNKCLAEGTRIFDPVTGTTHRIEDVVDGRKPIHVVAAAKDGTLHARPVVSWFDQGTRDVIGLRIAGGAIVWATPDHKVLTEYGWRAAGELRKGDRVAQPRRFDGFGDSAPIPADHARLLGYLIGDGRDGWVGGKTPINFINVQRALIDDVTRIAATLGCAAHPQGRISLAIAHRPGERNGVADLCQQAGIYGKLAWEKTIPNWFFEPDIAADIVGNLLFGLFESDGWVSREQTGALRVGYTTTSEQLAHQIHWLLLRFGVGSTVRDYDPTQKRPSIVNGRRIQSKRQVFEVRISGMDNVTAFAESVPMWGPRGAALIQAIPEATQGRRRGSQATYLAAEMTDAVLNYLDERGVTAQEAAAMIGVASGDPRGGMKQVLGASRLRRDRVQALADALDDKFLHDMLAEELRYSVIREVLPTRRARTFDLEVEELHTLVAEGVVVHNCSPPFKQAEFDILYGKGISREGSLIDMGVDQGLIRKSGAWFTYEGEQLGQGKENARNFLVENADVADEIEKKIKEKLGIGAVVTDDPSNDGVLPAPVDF
CCHFV vOTU inh = CCHFV vOTU protease inhibition | Pep-AMC fluorescence | inhibition, % at 11.5 µM | 370,000 compounds, 0.55% hits; in the data active = inhibition above about 30%
Sa RN4220 lethal = S. aureus RN4220 growth inhibition. inhibition, % (concentration not given with the values). 330,000 compounds, 0.33% hits. OD600, 16 h; in the data active = inhibition above about 85%
BJeLR lethal = kills HRASV12-expressing BJeLR cells; 300,000 compounds, 0.17% hits; BJeLR (HRASV12) viability, CellTiter-Glo ATP luminescence, 48 h; inhibition, % (concentration not given with the values); in the data active = inhibition above about 50%
GFP chromophore = counter-screen GFP chromophore formation inhibition; shares compounds with RecA intein inh; cell-free GFP chromophore formation, fluorescence; EC50, µM; 2,100 compounds, 83% hits; AID 434968; call rule not given here
Hits are given with their value; n = inactive; x = no result shown. Compounds with a hit are over-represented: about 1.6% of the library has one in this group of screens.

SMILES | Mtb hypoxia rep | ugtP null kill | RecA intein inh | CCHFV vOTU inh | Sa RN4220 lethal | BJeLR lethal | GFP chromophore
N#CC1=C(N)Oc2n[nH]c(-c3cccs3)c2C1c1ccccc1C(=O)O (configuration not stated) | n | n | 76 | n | n | n | 12
N#CC1=C(N)Oc2n[nH]c(-c3ccccc3)c2C1c1ccncc1 (configuration not stated) | n | n | 65 | n | n | n | 27
CCCCCOP(=O)(OCCCCC)C1(NS(=O)(=O)c2ccccc2)C=CC(=O)c2ccccc21 (configuration not stated) | n | n | 81 | n | n | n | 6.7
CC1CN(C(C)CO)C(=O)c2cc(NS(=O)(=O)c3cn(C)cn3)ccc2OC1CN(C)Cc1ccc(C(=O)O)cc1 (configuration not stated) | n | n | x | x | n | x | x
c1ccc(-c2nnc(-c3ccco3)o2)cc1 | n | n | n | n | n | n | x
CC(C)NC(=O)N(C)CC1Oc2c(NS(=O)(=O)c3cccs3)cccc2C(=O)N(C(C)CO)CC1C (configuration not stated) | n | n | x | x | n | x | x
COc1ccccc1Nc1nnc(C)c(=O)[nH]1 | n | n | n | n | n | n | x
CCCn1c(=O)c(C(=O)NNC(=O)c2ccc(Cl)cc2Cl)c(O)c2ccccc21 | n | n | n | n | n | n | x
CCOc1cc(/C=C(\C#N)C(=O)Nc2cccc(C(=O)O)c2)cc(Br)c1OC(=O)c1ccc(OC)cc1 | n | n | 37.6 | n | n | n | 20.8
COC(=O)C1=C(c2ccc(F)cc2OCc2ccccc2)CC2CCC1N2C(=O)NCc1ccc2c(c1)OCO2 (configuration not stated) | n | n | x | x | n | x | x
Cc1[nH]nc2c1C(c1c[nH]c3ccccc13)C(C#N)=C(N)O2 (configuration not stated) | x | x | 90.1 | n | x | n | 7.55
C[C@@]12C(=O)N(c3ccc(Cl)cc3)C(=O)N1C1c3ccccc3OCC1C2c1ccccc1 (some centres not stated) | n | n | x | x | n | x | x
CCN(c1ccc(C(O)(C(=O)OC)C(F)(F)F)cc1)S(=O)(=O)c1ccccc1 (configuration not stated) | n | n | n | n | n | n | x
COC(=O)C(O)(c1c(C)[nH]n(-c2ccccc2)c1=O)C(F)(F)F (configuration not stated) | x | n | 92 | n | n | n | 7.5
COc1cccc(N2C(CC(C)=O)c3ccccc3S2(=O)=O)c1 (configuration not stated) | n | n | x | x | n | x | x
COc1ccc([N+](=O)[O-])cc1C=NNC(=O)c1nonc1N | n | n | x | x | n | x | x
CN(N)C(=S)Nc1ccc(Cl)cc1 | n | n | 30.5 | n | n | n | n
CN(C)S(=O)(=O)n1cnc(C2C3C(=O)OCC3C[C@]23N=CN(Cc2ccccc2)C3=O)c1 (some centres not stated) | n | n | x | x | n | x | x
CC(=O)Nc1cccc(NC(=O)CSc2ncc(C(=O)Nc3ccccc3)c(=O)n2C)c1 | n | n | 47 | n | n | n | 40
COC(=O)CN1C(=O)C2C(C=Cc3ccccc3)N3C(=O)CN(Cc4ccccc4)C(=O)[C@@]3(C)C2C1=O (some centres not stated) | n | n | x | x | n | x | x
COc1cccc(Nc2c(Nc3cccc(OC)c3)c(=O)c2=O)c1 | n | n | n | n | n | n | x
O=C(CCl)N(Cc1ccccc1)c1ccccc1 | x | n | 73 | n | n | n | 24
CC(C)[C@@]1(NC(=O)C2CC3c4cccc5[nH]cc(c45)CC3N(C)C2)O[C@@]2(O)C3CCCN3C(=O)C(Cc3ccccc3)N2C1=O (some centres not stated) | n | n | x | x | n | x | x
N=c1c2c(-c3ccccc3)c(-c3ccccc3)n(Cc3ccco3)c2ncn1Cc1ccccc1 | n | n | 59.2 | n | n | n | 5.2
O=C(NC(Cc1ccccc1)C(=O)OCc1ccccc1)c1nc[nH]c1C(=O)N1CCNCC1 (configuration not stated) | n | n | x | x | n | x | x
SMILES | Mtb hypoxia rep | ugtP null kill | RecA intein inh | CCHFV vOTU inh | Sa RN4220 lethal | BJeLR lethal | GFP chromophore
O=C(O)c1ccc(C=NNc2nc3ccccc3[nH]2)cc1 | n | n | x | x | n | x | x
CCCOc1ccc(C(O)=C2C(=O)C(=O)N(CCCOC)C2c2cccnc2)cc1 (configuration not stated) | n | n | x | x | n | x | x
N#CC1=C(N)Oc2n[nH]c(-c3cccs3)c2C1c1cccs1 (configuration not stated) | n | n | 79 | n | n | n | 11
CCOc1ccc(N=Nc2c(N)[nH][nH]c2=O)cc1 | n | n | 53.9 | n | n | n | 17.8
CCOc1ccc(CN2CCN(Cc3cnc(-c4ccccc4)s3)CC2CCO)cc1 (configuration not stated) | n | n | n | n | n | n | x
CCOc1ccccc1N1CCN(C(=O)c2ccc(-c3ccc(OC(C)=O)cc3)cc2)CC1 | n | n | 31.2 | n | n | n | n
Cc1cccc(CS(=O)(=O)c2ncc(Cl)c(C(=O)NCc3ccc4c(c3)OCO4)n2)c1 | n | n | 51 | n | n | n | 11
C#CCCOC(=O)N1C2=NC(C(=O)OC)=C(C(=O)OC)C3N(C)c4ccccc4[C@]23CC1CO (some centres not stated) | n | n | x | x | n | x | x
O=C(CSc1nnc(-c2ccccc2)c(-c2ccccc2)n1)Nc1ncc(Cl)cc1Cl | n | n | n | n | n | n | x
CN(C)CCSc1nnc2[nH]c3ccccc3c2n1 | n | n | 32.1 | n | n | n | 9.39
CCS(=O)(=O)c1ncc(Cl)c(C(=O)Nc2ccc(S(=O)(=O)N3CCC(C)CC3)cc2)n1 | x | x | 96.1 | n | x | n | 1.43
NS(=O)(=O)c1ccc(N2N=C(c3ccccc3)CC2c2cccc(F)c2)cc1 (configuration not stated) | n | n | n | n | n | n | x
CC1CCC(C(C)C)C(OC(=O)CSc2nccc(=O)[nH]2)C1 (configuration not stated) | n | n | n | n | n | n | x
Cn1c(=O)cc(Nc2ccccc2)[nH]c1=O | n | n | n | n | n | n | x
Cc1cnc(C(=O)Nc2c(-c3ccccc3)[nH][nH]c2=O)cn1 | x | x | x | n | x | x | x
COc1ccc(NC(=O)N(C)CC2Oc3ccc(NS(=O)(=O)c4ccccc4)cc3C(=O)N(C(C)CO)CC2C)cc1 (configuration not stated) | n | n | x | x | n | x | x
Cc1[nH]nc2c1C(c1cccc(OC(=O)N3CCOCC3)c1)C(C#N)=C(N)O2 (configuration not stated) | x | n | 59 | n | n | n | 35
CC(=O)Nc1ccccc1NC(=O)C/C(C)=N/NC(=O)C(=O)N1CCCCC1 | x | x | 85.0 | n | x | n | 10.1
CC(C)CC(NC(=O)c1nc[nH]c1C(=O)N1CCC(C)CC1)C(=O)OCc1ccccc1 (configuration not stated) | n | n | x | x | n | x | x
Cc1ccc(C2C(C#N)=C(N)Oc3n[nH]c(-c4cccnc4)c32)o1 (configuration not stated) | n | n | 53 | n | n | n | 38
CCSc1cc(C2C(C#N)=C(N)Oc3n[nH]c(C)c32)c(C)o1 (configuration not stated) | x | n | 76.7 | n | n | n | 14.7
